Activity calls are given as the source filed them.
What was measured:
[1] = E. coli DRC41 culture turbidity changes, primary screen, E. coli filamentation inducer project, strain DRC41, OD650, 48 h (AID 1152);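 also: E. coli MC1000 strain DRC41 lacking acrAB efflux pump and sulA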; conditions: E. coli DRC41 (acrAB sulA), higher = more signal, called active from +8 up or from −8 down
[2] = small-molecule binders of probe aLefty1, primary screen, biochemical, small-molecule microarray, 635/667 nm fluorescence (AID 1153); conditions: higher = more signal;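 also: score merges spot fluorescence with signal-to-noise ratio from the scanned slide images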
[3] = PSAC antagonists in infected red cells, primary screen, cell-based, P. falciparum Indochina, OD700, 1 h (AID 1154); conditions: P. falciparum Indochina infected RBC osmotic lysis, higher = more signal, called active from +8 up or from −8 down
[4] = PSAC antagonists in infected red cells, primary screen, cell-based, P. falciparum Indochina, OD700, 2 h (AID 1155);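 also: lysis reports solute entry through the parasite surface anion channel PSAC; channel blockers reduce lysis of infected cells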; conditions: P. falciparum Indochina infected erythrocytes, osmotic lysis OD700; higher = more signal, called active from +8 up or from −8 down
[5] = osmotic lysis modulators in infected erythrocytes, primary screen, PSAC antagonist project, cell-based, P. falciparum Indochina, OD700, 3 h (AID 1156); conditions: higher = more signal, called active from +8 up or from −8 down
[6] = PSAC antagonists in infected red cells, primary screen, cell-based, P. falciparum Indochina, OD700, 18 h (AID 1157); conditions: P. falciparum Indochina infected erythrocytes, osmotic lysis OD700, 18 h; higher = more signal, called active from +8 up or from −8 down
[7] = modulators of S6 phosphorylation in cells, primary screen, cell-based, A549, cytoblot, luminescence, serum-stimulated (AID 1158); conditions: A549 phospho-S6 cytoblot, 5 h, higher = more signal;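 also: serum-stimulated A549 lung adenocarcinoma cells; signal is phosphorylated S6 detected by cytoblot immunostaining with HRP secondary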
[8] = target: NADPH oxidase 2 (Homo sapiens) (UniProt P04839); assay: NOX2-dependent H2O2 signal modulators, primary screen, NOX inhibitor project, cell-based, HEK293-NOX2, PMA-stimulated, Amplex Red fluorescence (AID 1159); conditions: 45 min, higher = more signal, called active from +8 up or from −8 down; also: test concentration not given here
Chain of NADPH oxidase 2 (Homo sapiens) (P04839 whole entry, looked up): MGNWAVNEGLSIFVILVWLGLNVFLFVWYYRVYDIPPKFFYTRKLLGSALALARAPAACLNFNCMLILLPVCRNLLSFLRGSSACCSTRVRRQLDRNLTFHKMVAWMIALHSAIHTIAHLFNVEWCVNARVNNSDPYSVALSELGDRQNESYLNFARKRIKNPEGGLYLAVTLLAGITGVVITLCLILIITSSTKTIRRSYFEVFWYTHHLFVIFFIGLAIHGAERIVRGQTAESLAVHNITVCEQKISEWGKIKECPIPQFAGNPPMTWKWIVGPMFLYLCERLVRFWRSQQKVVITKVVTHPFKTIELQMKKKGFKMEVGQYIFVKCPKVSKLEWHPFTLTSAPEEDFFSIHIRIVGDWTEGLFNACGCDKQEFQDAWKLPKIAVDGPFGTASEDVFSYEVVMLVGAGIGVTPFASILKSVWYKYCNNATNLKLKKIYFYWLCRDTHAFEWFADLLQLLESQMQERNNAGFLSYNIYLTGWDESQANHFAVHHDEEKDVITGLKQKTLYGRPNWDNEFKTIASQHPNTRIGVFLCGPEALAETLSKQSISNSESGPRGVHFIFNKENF

[9] = target: NADPH oxidase 4 (Homo sapiens) (UniProt Q9NPH5); assay: NOX4-dependent H2O2 signal modulators, primary screen, NOX inhibitor project, cell-based, HEK293-NOX4, tetracycline-induced, Amplex Red fluorescence (AID 1160); conditions: 45 min, higher = more signal, called active from +8 up or from −8 down
Chain of NADPH oxidase 4 (Homo sapiens) (Q9NPH5 whole entry, looked up): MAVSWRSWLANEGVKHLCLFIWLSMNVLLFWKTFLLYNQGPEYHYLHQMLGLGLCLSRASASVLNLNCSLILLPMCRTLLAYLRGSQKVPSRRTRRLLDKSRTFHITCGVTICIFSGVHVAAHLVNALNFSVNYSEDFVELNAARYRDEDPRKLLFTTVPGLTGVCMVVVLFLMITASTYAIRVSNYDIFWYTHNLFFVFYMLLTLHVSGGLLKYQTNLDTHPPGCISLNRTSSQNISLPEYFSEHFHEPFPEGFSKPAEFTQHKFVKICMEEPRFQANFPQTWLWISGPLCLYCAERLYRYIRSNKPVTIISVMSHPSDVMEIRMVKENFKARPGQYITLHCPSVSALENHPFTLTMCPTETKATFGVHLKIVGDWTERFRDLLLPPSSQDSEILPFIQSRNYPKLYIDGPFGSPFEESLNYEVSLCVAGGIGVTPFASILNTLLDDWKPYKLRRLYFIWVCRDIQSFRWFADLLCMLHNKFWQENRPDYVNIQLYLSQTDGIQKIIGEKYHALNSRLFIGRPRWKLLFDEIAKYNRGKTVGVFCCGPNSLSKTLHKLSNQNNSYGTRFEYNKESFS

[10] = target: NADPH oxidase 5 (Homo sapiens) (UniProt Q96PH1); assay: NOX5-dependent H2O2 signal modulators, primary screen, NOX inhibitor project, cell-based, HEK293-NOX5, Amplex Red fluorescence (AID 1161); conditions: HEK293-NOX5, ionomycin, 45 min, higher = more signal
Chain of NADPH oxidase 5 (Homo sapiens) (Q96PH1 whole entry, looked up): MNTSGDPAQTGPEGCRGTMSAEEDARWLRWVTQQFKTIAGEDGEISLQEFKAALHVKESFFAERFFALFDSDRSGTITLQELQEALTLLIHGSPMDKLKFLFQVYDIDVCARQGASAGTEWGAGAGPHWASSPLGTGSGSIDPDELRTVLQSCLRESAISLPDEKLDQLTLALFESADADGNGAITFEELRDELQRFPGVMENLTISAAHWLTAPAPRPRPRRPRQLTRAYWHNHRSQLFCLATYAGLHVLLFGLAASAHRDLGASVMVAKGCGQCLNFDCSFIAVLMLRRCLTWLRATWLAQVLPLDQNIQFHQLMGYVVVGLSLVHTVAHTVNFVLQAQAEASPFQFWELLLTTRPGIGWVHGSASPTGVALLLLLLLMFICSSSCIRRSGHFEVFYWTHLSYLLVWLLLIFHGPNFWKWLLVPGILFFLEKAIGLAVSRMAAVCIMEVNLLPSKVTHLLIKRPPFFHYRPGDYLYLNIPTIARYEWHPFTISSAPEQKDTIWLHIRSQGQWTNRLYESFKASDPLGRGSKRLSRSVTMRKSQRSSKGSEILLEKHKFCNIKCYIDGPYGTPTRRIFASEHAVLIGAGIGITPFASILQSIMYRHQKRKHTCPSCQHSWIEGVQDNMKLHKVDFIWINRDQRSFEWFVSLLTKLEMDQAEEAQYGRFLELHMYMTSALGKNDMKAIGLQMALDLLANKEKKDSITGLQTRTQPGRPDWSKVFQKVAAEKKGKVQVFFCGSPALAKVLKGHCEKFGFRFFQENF

[11] = A549 cell viability effects, profiling panel, calcein-AM fluorescence, 48 h, basal (AID 1162); conditions: higher = more signal; also: test concentration not given here
[12] = adipocyte viability effects, profiling panel, cell-based, 3T3-L1 adipocytes, calcein-AM fluorescence, 48 h, basal (AID 1163); conditions: 3T3-L1 adipocytes viability, higher = more signal; also: test concentration not given here
[13] = HepG2 cell viability effects, profiling panel, calcein-AM fluorescence, 48 h, basal (AID 1164); conditions: higher = more signal; also: test concentration not given here
[14] = MM1S cell viability effects, profiling panel, calcein-AM fluorescence, 48 h, basal (AID 1165); conditions: higher = more signal;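 also: viability of MM1S multiple myeloma cells under basal unstimulated conditions; test concentration not given here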
[15] = basal RPMI8226 viability, no added stimulus, profiling panel, cell-based, calcein-AM fluorescence, 48 h, PK04 Diversity Set (AID 1166); conditions: RPMI8226 myeloma viability, higher = more signal;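 also: cells grown under basal conditions without added stimulus; test concentration not given here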
[16] = basal HepG2 mitochondrial membrane potential changes, profiling panel, cell-based, JC-1 fluorescence, 24 h, 100 nL compound (AID 1167); conditions: higher = more signal; also: test concentration not given here
[17] = basal 3T3-L1 adipocyte mitochondrial potential changes, profiling panel, cell-based, JC-1 fluorescence, 3T3-L1 adipocytes, 24 h, 100 nL compound (AID 1168); conditions: JC-1 mitochondrial fluorescence, higher = more signal, called active from +8 up or from −8 down; also: test concentration not given here
[18] = basal RPMI8226 mitochondrial membrane potential changes, profiling panel, cell-based, JC-1 fluorescence, 24 h, 100 nL compound (AID 1169); conditions: RPMI8226 myeloma, JC-1 mitochondrial potential fluorescence, higher = more signal; also: test concentration not given here
[19] = basal MM1S mitochondrial membrane potential changes, profiling panel, cell-based, JC-1 fluorescence, 24 h, 100 nL compound (AID 1170); conditions: higher = more signal; also: test concentration not given here
[20] = A549 lung cancer cell viability effects, profiling panel, resazurin fluorescence, 24 h, PK04 Diversity Set (AID 1171); conditions: higher = more signal, called active from +8 up or from −8 down; also: test concentration not given here

Row | SMILES | z-score [1] | composite z-score [2] | z-score [3] | z-score [4] | z-score [5] | z-score [6] | z-score [7] | z-score [8] | z-score [9] | z-score [10] | z-score [11] | z-score [12] | z-score [13] | z-score [14] | z-score [15] | z-score [16] | z-score [17] | z-score [18] | z-score [19] | z-score [20]
1 | C=CCNC(=O)[C@H]1[C@@H]2C(=O)O[C@@H](c3ccccc3)[C@@H](c3ccccc3)N2[C@@H](c2ccc(O)cc2)[C@]12C(=O)Nc1ccc(C#CC3=CCCCC3)cc12 | -0.164 (inactive) | 0.802 | 1.54 (inactive) | 1.23 (inactive) | -0.355 (inactive) | 1.1 (inactive) | -0.101 | 1.18 (inactive) | 0.676 (inactive) | 1.61 | -0.931 | -0.826 | -0.66 | -3.3 | -4.46 | -0.341 | 0.523 (inactive) | -1.14 | -1.79 | -1.63 (inactive)
2 | COc1ccc(CC[C@H](O)c2cccc(OCC(=O)OC(C)(C)C)c2)cc1 | -0.636 (inactive) | 0.163 | 22.8 (active) | 6.97 (inactive) | 0.597 (inactive) | 0.794 (inactive) | 0.118 | -2.52 (inactive) | -0.941 (inactive) | -4.03 | -1.42 | 0.71 | -2.12 | -2.52 | -1.31 | -2.71 | 1.69 (inactive) | -0.84 | -0.835 | 0.41 (inactive)
3 | C=CC[C@@]1(C(=O)N(C)C)N=C(c2ccc(OCCCO)cc2)O[C@@H]1c1ccccc1 | -0.463 (inactive) | 0.123 | 24 (active) | 5.44 (inactive) | 0.549 (inactive) | 1.13 (inactive) | -0.342 | -0.315 (inactive) | 0.723 (inactive) | -0.651 | -0.511 | -0.681 | -0.815 | -1.01 | 0.127 | -0.644 | -0.895 (inactive) | -0.305 | -0.491 | 0.79 (inactive)
4 | C[N+](C)(C)CCCCCCNC(=O)[C@@H]1C[C@@H]2C(=O)N[C@@H](Cc3ccccc3)C(=O)N2[C@@H]1c1ccc(O)cc1 | 0.38 (inactive) | 0.286 | 3.42 (inactive) | 0.0655 (inactive) | -0.406 (inactive) | 0.0311 (inactive) | -0.491 | 0.627 (inactive) | 0.203 (inactive) | 0.0921 | -0.428 | -0.482 | 0.223 | 0.337 | -0.0064 | -1.12 | -0.055 (inactive) | -0.862 | -0.401 | 0.47 (inactive)
5 | CN(C)CCCC[C@@H]1NC(=O)[C@H]2C[C@@H](C(=O)O)[C@@H](c3cccc(OCCO)c3)N2C1=O | 0.0804 (inactive) | 0.393 | 7.58 (inactive) | 0.945 (inactive) | -5.21 (inactive) | 0.424 (inactive) | 0.479 | -2.73 (inactive) | -3.04 (inactive) | -1.4 | -0.17 | 0.174 | 0.41 | -3.21 | 0.584 | 0.773 | -0.829 (inactive) | -0.786 | -0.713 | 0.618 (inactive)

Source: PubChem BioAssay
